# PMC7862700, “An all-to-all approach to the identification of sequence-specific readers for epigenetic DNA modifications on cytosine”
# Tests used:
# Test in all cases: DAPPL (digital affinity profiling via proximity ligation, sequencing); 10 mM Tris-HCl pH 7.5, 50 mM NaCl, 1 mM DTT, 4% glycerol, room temperature, 30 min; GST-TFs on glutathione beads, 16-mer random dsDNA library, 0.1% formaldehyde crosslink after washing; high values mean tight binding
# [1] = target: T1, FLI1 (Homo sapiens, UniProt Q01543 1-452); settings: protein: recombinant; tags: N-terminal GST; dsDNA, one strand shown
# T1 sequence: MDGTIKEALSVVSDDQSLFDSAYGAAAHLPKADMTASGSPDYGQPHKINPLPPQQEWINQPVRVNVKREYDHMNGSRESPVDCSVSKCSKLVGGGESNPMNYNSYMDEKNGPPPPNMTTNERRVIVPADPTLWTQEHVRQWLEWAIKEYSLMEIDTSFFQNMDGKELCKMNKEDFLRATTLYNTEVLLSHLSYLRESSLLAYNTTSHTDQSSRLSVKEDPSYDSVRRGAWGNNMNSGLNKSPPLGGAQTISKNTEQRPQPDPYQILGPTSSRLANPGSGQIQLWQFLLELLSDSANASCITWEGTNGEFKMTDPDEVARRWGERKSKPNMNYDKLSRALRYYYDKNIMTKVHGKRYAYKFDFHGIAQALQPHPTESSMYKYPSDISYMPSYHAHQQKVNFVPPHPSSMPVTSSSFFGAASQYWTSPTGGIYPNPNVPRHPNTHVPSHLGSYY
# Outline: (§1)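 Sequencing on an Illumina NextSeq500 followed washing, crosslinking with 0.1% formaldehyde, proximity ligation (BsaI/T4 ligase, 1 h, 37 °C) and PCR amplification of pools that had been incubated for 30 min at room temperature with 200 nmole of a random double-stranded 16-mer DNA library in Tris/NaCl/DTT/glycerol buffer. Each pool held DNA-barcoded human transcription factors, expressed in yeast as GST fusions and captured on glutathione beads, plus a tag-only sample. Binding signal is a hexamer's read frequency for a factor divided by its frequency in the tag-only sample.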
# [2] = target: T2, ELK1 (Homo sapiens, UniProt P19419 1-428); settings: protein: recombinant; tags: N-terminal GST; dsDNA, one strand shown
# T2 sequence: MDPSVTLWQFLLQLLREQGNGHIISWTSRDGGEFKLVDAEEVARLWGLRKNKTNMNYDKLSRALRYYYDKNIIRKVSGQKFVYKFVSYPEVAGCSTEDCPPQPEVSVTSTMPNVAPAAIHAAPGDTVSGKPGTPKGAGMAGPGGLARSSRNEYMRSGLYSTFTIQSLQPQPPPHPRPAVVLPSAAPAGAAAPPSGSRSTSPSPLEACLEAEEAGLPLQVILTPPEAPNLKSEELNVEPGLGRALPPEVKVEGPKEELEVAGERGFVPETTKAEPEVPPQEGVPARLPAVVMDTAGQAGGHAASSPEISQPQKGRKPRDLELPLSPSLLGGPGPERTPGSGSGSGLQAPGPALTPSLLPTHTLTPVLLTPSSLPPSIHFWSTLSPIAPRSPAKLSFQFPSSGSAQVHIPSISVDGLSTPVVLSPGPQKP
# Outline: as §1
# [3] = target: T3, GABPA (Homo sapiens, UniProt Q06546 1-454); settings: protein: recombinant; tags: N-terminal GST; dsDNA, one strand shown
# T3 sequence: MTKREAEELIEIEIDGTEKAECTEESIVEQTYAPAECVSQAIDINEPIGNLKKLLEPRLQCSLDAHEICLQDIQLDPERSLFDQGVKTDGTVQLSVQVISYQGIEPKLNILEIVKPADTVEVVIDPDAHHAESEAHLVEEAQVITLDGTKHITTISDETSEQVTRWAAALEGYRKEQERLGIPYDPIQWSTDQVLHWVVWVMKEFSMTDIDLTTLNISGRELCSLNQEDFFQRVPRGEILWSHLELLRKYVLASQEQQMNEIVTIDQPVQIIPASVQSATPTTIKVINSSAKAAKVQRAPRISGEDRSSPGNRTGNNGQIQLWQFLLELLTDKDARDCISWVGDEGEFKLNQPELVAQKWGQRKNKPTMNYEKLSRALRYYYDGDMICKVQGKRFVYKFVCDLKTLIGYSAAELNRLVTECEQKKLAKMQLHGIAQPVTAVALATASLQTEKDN
# Outline: as §1
# [4] = target: T4, ERG (Homo sapiens, UniProt P11308 1-479); settings: protein: recombinant; tags: N-terminal GST; dsDNA, one strand shown
# T4 sequence: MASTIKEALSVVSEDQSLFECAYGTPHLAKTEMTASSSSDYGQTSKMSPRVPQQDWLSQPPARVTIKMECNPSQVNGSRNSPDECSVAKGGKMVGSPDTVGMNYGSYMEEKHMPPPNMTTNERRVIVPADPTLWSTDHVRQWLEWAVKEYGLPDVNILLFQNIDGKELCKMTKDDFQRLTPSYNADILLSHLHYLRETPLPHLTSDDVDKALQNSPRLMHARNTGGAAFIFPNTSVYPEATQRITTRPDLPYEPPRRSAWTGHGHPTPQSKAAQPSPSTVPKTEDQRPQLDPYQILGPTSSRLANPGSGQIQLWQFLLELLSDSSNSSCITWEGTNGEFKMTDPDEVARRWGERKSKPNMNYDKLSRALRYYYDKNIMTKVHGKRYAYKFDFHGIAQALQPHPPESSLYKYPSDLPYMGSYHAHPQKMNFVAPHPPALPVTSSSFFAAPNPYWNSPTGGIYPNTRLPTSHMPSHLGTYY
# Outline: as §1
# [5] = target: ELF1 (Homo sapiens, UniProt P32519 1-619); settings: protein: recombinant; tags: N-terminal GST; dsDNA, one strand shown
# Sequence of ELF1 (P32519 whole entry): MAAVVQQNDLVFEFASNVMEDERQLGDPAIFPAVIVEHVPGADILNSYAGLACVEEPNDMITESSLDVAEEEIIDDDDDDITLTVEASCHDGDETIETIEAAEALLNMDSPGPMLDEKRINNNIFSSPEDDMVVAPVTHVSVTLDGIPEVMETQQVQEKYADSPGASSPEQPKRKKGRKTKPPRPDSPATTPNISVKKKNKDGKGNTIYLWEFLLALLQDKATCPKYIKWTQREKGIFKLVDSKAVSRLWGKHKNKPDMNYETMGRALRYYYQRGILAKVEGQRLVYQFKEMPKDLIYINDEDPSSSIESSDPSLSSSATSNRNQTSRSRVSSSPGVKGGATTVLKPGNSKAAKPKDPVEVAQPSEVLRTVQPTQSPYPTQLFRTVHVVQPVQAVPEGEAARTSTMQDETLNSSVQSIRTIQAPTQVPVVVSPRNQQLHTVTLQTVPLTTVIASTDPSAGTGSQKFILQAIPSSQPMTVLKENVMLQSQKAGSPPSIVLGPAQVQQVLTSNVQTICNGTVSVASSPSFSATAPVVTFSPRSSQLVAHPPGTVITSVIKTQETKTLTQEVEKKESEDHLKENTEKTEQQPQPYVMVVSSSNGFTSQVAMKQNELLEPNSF
# Outline: as §1
# [6] = target: T5, EHF (Homo sapiens, UniProt Q9NZC4 1-300); settings: protein: recombinant; tags: N-terminal GST; dsDNA, one strand shown
# T5 sequence: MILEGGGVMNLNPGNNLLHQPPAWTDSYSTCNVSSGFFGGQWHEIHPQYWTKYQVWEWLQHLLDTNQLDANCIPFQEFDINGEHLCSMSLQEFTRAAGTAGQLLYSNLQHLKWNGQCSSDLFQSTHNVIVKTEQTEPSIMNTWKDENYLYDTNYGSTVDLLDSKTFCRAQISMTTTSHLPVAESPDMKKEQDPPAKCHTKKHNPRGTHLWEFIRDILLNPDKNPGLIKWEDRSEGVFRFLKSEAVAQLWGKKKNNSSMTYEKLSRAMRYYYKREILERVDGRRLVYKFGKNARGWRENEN
# Outline: as §1
# [7] = target: SPI1 (Homo sapiens, UniProt P17947 1-270); settings: protein: recombinant; tags: N-terminal GST; dsDNA, one strand shown
# Outline: as §1
# [8] = target: SPIB (Homo sapiens, UniProt Q01892 1-262); settings: protein: recombinant; tags: N-terminal GST; dsDNA, one strand shown
# Sequence of SPIB (Q01892 whole entry): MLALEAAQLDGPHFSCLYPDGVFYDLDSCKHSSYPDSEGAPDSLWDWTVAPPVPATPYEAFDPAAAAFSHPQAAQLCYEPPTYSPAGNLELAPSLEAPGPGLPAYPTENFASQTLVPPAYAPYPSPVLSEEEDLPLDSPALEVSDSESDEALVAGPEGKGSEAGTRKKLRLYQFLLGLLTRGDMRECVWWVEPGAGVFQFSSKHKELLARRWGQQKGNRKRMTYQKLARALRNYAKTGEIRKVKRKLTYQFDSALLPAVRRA
# Outline: as §1
# [9] = target: T6, ELK3 (Homo sapiens, UniProt P41970 1-407); settings: protein: recombinant; tags: N-terminal GST; dsDNA, one strand shown
# T6 sequence: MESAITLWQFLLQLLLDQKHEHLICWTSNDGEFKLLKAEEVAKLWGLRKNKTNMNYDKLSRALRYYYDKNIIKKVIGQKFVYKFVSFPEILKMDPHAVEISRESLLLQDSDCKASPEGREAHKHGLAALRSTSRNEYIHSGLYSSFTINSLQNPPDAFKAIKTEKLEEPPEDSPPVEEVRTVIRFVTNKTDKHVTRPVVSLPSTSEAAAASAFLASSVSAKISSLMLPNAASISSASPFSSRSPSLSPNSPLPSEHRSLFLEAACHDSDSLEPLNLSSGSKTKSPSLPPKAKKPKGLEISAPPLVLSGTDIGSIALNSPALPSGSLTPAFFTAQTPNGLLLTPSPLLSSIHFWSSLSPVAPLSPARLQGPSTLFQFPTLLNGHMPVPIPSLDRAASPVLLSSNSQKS
# Outline: as §1
# [10] = target: T7, FEV (Homo sapiens, UniProt Q99581 1-238); settings: protein: recombinant; tags: N-terminal GST; dsDNA, one strand shown
# T7 sequence: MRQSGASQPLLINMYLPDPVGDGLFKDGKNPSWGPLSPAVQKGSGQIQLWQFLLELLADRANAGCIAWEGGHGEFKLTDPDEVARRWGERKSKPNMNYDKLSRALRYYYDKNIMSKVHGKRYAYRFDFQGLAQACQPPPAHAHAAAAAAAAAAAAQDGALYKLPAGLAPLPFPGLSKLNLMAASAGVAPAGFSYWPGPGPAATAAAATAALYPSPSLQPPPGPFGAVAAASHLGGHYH
# Outline: as §1
# [11] = target: ETV5 (Homo sapiens, UniProt P41161 1-510); settings: protein: recombinant; tags: N-terminal GST; dsDNA, one strand shown
# Sequence of ETV5 (P41161 whole entry): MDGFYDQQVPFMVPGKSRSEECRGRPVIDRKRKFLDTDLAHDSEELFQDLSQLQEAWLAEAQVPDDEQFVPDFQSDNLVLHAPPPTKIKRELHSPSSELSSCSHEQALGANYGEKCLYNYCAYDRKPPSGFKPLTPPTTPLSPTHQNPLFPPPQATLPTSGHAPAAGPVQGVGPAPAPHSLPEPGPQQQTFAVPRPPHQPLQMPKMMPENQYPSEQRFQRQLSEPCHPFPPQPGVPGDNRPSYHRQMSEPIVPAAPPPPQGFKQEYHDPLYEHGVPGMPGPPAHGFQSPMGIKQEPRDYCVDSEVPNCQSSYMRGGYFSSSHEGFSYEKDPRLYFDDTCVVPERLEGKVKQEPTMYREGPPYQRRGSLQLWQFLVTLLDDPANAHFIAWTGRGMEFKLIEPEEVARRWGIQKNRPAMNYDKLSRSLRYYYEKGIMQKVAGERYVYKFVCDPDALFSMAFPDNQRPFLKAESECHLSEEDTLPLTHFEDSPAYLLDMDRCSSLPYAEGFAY
# Outline: as §1
# [12] = target: HSF1 (Homo sapiens, UniProt Q00613 1-529); settings: protein: recombinant; tags: N-terminal GST; chain copies: 3; dsDNA, one strand shown
# Sequence of HSF1 (Q00613 whole entry): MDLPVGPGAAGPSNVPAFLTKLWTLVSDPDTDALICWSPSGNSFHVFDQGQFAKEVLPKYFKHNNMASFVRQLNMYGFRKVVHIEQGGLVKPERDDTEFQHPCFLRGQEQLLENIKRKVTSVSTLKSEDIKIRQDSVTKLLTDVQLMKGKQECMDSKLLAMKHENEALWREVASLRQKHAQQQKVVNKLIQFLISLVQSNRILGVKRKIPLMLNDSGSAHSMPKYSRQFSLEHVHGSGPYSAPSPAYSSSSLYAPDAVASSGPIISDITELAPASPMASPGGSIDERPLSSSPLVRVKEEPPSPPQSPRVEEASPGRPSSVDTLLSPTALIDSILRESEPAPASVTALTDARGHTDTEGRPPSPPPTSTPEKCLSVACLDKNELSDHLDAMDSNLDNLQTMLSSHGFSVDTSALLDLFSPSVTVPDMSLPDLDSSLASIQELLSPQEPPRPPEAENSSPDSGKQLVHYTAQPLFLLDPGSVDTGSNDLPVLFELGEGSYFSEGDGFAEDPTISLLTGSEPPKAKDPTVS
# Outline: as §1
# [13] = target: T8, SPIC (Homo sapiens, UniProt Q8N5J4 1-248); settings: protein: recombinant; tags: N-terminal GST; dsDNA, one strand shown
# T8 sequence: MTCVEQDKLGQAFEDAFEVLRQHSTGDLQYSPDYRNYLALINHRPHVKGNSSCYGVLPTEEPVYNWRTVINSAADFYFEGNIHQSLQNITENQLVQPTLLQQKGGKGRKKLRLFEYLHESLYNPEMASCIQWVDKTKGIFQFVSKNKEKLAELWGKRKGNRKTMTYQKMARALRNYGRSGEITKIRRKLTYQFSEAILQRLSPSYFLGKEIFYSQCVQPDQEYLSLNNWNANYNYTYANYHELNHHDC
# Outline: as §1
# [14] = target: ELF4 (Homo sapiens, UniProt Q99607 1-663); settings: protein: recombinant; tags: N-terminal GST; dsDNA, one strand shown
# Sequence of ELF4 (Q99607 whole entry): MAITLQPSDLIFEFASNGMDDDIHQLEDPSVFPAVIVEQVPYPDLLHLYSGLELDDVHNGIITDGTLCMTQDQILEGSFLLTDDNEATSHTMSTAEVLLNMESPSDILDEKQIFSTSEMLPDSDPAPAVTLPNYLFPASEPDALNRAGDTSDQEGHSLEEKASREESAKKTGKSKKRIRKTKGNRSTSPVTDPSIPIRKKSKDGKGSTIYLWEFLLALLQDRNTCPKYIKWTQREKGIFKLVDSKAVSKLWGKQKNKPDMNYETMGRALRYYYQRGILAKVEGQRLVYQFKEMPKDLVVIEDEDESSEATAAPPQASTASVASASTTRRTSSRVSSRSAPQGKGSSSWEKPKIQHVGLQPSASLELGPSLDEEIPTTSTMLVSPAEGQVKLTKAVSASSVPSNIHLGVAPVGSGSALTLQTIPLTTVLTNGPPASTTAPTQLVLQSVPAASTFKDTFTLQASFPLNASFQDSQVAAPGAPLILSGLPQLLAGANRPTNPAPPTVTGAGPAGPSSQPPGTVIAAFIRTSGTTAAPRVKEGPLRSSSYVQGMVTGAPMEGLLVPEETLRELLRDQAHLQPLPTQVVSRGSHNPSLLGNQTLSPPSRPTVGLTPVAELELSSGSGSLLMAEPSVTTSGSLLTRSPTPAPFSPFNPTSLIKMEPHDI
# Outline: as §1
# [15] = target: T9, ELK4 (Homo sapiens, UniProt P28324-2 1-405); settings: protein: recombinant; tags: N-terminal GST; dsDNA, one strand shown
# T9 sequence: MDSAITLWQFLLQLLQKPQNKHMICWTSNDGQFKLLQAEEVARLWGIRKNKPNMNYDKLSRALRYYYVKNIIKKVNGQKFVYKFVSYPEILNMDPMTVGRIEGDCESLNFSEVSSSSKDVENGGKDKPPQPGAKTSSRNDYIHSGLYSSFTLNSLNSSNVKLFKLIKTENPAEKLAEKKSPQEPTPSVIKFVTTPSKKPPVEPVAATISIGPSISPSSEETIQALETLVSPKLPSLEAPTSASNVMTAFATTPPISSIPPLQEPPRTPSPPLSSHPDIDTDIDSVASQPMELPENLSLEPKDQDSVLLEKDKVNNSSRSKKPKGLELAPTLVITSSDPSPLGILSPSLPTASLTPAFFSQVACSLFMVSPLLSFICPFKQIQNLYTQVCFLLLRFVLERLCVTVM
# Outline: as §1
# [16] = target: T10, ETV2 (Homo sapiens, UniProt O00321 1-342); settings: protein: recombinant; tags: N-terminal GST; dsDNA, one strand shown
# T10 sequence: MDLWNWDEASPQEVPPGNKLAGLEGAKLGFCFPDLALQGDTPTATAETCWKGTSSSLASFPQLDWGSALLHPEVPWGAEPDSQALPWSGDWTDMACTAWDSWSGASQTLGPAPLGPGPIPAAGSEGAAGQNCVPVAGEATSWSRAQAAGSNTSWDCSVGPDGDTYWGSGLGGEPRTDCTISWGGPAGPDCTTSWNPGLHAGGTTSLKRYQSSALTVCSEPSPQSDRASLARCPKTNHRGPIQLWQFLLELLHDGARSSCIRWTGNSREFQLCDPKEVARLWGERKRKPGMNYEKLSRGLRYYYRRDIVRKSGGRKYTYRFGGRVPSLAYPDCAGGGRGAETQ
# Outline: as §1
# [17] = target: T11, ELF3 (Homo sapiens, UniProt P78545 1-371); settings: protein: recombinant; tags: N-terminal GST; dsDNA, one strand shown
# T11 sequence: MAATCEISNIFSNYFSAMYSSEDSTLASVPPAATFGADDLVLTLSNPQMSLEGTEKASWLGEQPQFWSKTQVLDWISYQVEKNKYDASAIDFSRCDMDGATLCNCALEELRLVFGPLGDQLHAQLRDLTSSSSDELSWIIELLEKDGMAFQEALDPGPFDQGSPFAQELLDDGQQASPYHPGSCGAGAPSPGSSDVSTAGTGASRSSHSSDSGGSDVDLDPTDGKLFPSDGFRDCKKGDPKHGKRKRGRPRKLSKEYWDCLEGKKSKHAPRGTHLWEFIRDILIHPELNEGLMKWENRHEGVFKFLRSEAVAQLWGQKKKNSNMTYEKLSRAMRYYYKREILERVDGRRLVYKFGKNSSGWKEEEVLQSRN
# Outline: as §1
# [18] = target: CRX (Homo sapiens, UniProt O43186 1-299); settings: protein: recombinant; tags: N-terminal GST; dsDNA, one strand shown
# Sequence of CRX (O43186 whole entry): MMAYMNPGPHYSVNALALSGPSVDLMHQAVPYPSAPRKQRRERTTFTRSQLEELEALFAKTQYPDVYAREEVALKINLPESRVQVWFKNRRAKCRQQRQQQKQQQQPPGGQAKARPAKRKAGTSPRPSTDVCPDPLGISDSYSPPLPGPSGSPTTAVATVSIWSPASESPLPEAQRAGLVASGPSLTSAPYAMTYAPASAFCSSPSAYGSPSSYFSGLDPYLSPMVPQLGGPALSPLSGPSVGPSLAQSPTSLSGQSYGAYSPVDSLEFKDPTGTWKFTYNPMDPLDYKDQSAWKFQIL
# Outline: as §1
# [19] = target: ETV1 (Homo sapiens, UniProt P50549 1-477); settings: protein: recombinant; tags: N-terminal GST; dsDNA, one strand shown
# Sequence of ETV1 (P50549 whole entry): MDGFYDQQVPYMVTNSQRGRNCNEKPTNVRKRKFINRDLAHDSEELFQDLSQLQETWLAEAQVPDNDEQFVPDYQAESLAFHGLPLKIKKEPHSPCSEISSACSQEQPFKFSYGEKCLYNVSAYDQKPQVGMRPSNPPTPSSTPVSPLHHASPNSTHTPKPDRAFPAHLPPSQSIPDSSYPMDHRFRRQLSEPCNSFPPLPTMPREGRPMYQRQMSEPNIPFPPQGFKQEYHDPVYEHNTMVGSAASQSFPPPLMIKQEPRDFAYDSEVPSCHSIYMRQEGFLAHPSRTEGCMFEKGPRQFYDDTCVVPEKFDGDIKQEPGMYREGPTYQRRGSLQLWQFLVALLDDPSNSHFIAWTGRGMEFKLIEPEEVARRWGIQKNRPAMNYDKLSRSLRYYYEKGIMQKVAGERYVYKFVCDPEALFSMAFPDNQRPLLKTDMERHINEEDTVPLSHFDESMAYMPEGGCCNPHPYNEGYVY
# Outline: as §1
sequence,measurement,setting,value
AAGTAC,binding signal,[1],"1.52 fold enrichment (6-mer frequency, TF over GST control)"
same,binding signal,[2],"1.74 fold enrichment (6-mer frequency, TF over GST control)"
same,binding signal,[3],"1.44 fold enrichment (6-mer frequency, TF over GST control)"
same,binding signal,[4],"1.53 fold enrichment (6-mer frequency, TF over GST control)"
same,binding signal,[5],"1.49 fold enrichment (6-mer frequency, TF over GST control)"
same,binding signal,[6],"1.59 fold enrichment (6-mer frequency, TF over GST control)"
same,binding signal,[7],"1.62 fold enrichment (6-mer frequency, TF over GST control)"
same,binding signal,[8],"1.57 fold enrichment (6-mer frequency, TF over GST control)"
same,binding signal,[9],"1.73 fold enrichment (6-mer frequency, TF over GST control)"
same,binding signal,[10],"1.52 fold enrichment (6-mer frequency, TF over GST control)"
same,binding signal,[11],"1.59 fold enrichment (6-mer frequency, TF over GST control)"
same,binding signal,[12],"1.29 fold enrichment (6-mer frequency, TF over GST control)"
same,binding signal,[13],"1.58 fold enrichment (6-mer frequency, TF over GST control)"
same,binding signal,[14],"1.5 fold enrichment (6-mer frequency, TF over GST control)"
same,binding signal,[15],"1.32 fold enrichment (6-mer frequency, TF over GST control)"
same,binding signal,[16],"1.41 fold enrichment (6-mer frequency, TF over GST control)"
same,binding signal,[17],"1.68 fold enrichment (6-mer frequency, TF over GST control)"
same,binding signal,[18],"1.34 fold enrichment (6-mer frequency, TF over GST control)"
same,binding signal,[19],"1.49 fold enrichment (6-mer frequency, TF over GST control)"
